From PubChem BioAssay come the findings set out here.

A number with no mark means an inactive call. How the calls were made is not given here.

By inhibition is commonly meant the change of the read-out against control, counted positive when it falls.

Sequence of Pantothenate synthetase (Mycobacterium tuberculosis (strain ATCC 25618 / H37Rv)) (P9WIL5 whole entry, looked up): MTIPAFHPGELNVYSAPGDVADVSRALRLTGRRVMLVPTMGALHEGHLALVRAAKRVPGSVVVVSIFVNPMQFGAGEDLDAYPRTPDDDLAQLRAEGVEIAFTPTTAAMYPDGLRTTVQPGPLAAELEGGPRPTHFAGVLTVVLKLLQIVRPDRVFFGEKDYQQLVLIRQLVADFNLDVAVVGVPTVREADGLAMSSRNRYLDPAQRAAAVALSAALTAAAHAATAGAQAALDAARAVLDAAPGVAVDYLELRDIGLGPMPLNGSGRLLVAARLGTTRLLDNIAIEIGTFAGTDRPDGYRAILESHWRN

This assay has as its target Pantothenate synthetase (Mycobacterium tuberculosis (strain ATCC 25618 / H37Rv)) (UniProt P9WIL5). Briefly: Recombinant Mtb pantothenate synthetase (PanC) inhibitors, coupled enzyme, confirmatory (AID 375).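 Further: 0% = full reaction with vehicle and 100% = no enzyme background.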 The following applies: coupled enzyme assay; at 10 µM, stronger effect = higher value.
Take `O=C(Nc1nc2c(s1)CCCC2)C1COc2ccccc2O1` (stereo not given): the inhibition is 0%.
The result for `CCCCCOC(=O)C1=C(C)N(C)C(=O)NC1c1cc(Br)c(O)c(OC)c1` (stereo not given) reads 0%; that for `COc1cc2c(cc1OC)CN(C(=O)CSc1nnc3scc(-c4ccccc4)n13)CC2`, 0%.
The result for `Nc1nc2ccc(OC(F)(F)F)cc2s1` reads 7%.
For the compound `Cc1cccc2cc(C(c3nnnn3C(C)(C)C)N3CCN(C(=O)c4ccco4)CC3)c(=O)[nH]c12` (stereo not given), the inhibition is 6%.
The result for `CCOc1nc(-c2ccccc2O)nc2ccccc12` reads 0%; that for `CC(C)CN(C(=O)COC(=O)Cc1n[nH]c(=O)c2ccccc12)C1CCS(=O)(=O)C1` (stereo not given), 2%.
With `NS(=O)(=O)c1cc2c(cc1Cl)NC=NS2(=O)=O` the figure was 3%; with `COC(=O)c1ccccc1NC(=O)C1CC=CCC1C(=O)O` (stereo not given), 0%.
With `CCOc1ccc(NC(=O)C(C)Sc2nnc(C)n2C)cc1` (stereo not given) the figure was 0%; with `CCOc1ccc2c(c1)sc1nc(C(=O)OC)cc(=O)n12`, 0%.
As to `[O-][n+]1c2c(nn1-c1ccccc1Cl)-c1nonc1CC2`, the inhibition is 4%.
The result for `Cc1cc(NC(=O)C2=C(O)c3ccccc3S(=O)(=O)N2C)no1` reads 0%.
With `CCC(=NC(C)c1ccccc1)c1c(O)n(C)c(=O)n(C)c1=O` (stereo not given), the inhibition was 0%.
The result for `Cc1cc(C)cc(-n2nnc(C(=O)NCc3ccco3)c2N)c1` reads 0%; that for `COc1ccc(CC(=O)Nc2cc(Cl)ccc2O)cc1`, 5%.
The result for `CCCn1c(O)c(CN2CCCC(C)C2)c(C)c(C#N)c1=O` (stereo not given) reads 10%.
With `CCCCOn1c(C)c(C(=O)OCC)c2c3nonc3ccc21` the figure was 0%; with `COc1c(Br)cc2c(C)c(C(=O)O)oc2c1Br`, 2%.
As to `CCOC(=O)c1c(C)[nH]c(C=Nc2ccccc2)c1O`, the inhibition is 0%.
For the compound `O=C(NCCN1C(=O)C2C3C=CC(C3)C2C1=O)Nc1ccccn1` (stereo not given), the inhibition is 0%.
With `CC(=O)c1ccc(-c2nc3ccccc3n2C)o1` the figure was 0%; with `COc1ccc(OC)c(NC(=O)Cc2coc3ccc(C)cc23)c1`, 6%; with `CC(C)(C)c1ccc(O)c(N)c1`, 2%.
On to `O=C(C1CCN(c2nnc(-n3cccc3)s2)CC1)N1CCN(Cc2ccc3c(c2)OCO3)CC1`, for which the inhibition is 10%.
The result for `CCOc1ccc2nc(NC(=O)CSc3nc4ccccc4c(=O)n3Cc3ccco3)sc2c1` reads 0%.
The result for `COC(=O)c1sc(S(=O)(=O)N2CCN(c3ccccc3)CC2)c(C(=O)OC)c1C` reads 10%; that for `COc1ccc(C(=O)N2CCN(C3CCC(c4ccccc4)CC3)CC2)cc1OC` (stereo not given), 2%; that for `O=C(NCCO)c1cccc2c1C(=O)c1ccccc1-2`, 11%.
The result for `COc1ccc(Cc2nc3ccc(S(N)(=O)=O)cc3[nH]2)cc1OC` reads 0%; that for `CCc1ccc(N2CC34C=CC(O3)C(C(=O)OC)C4C2=O)cc1` (stereo not given), 0%; that for `Oc1ccc(N2CCN(C(c3cccnc3)c3nnnn3Cc3ccccc3)CC2)cc1` (stereo not given), 0%.
For `COC(=O)C1C(=O)C2=C(CC1C)NC(=O)CC2c1ccccc1` (stereo not given), the inhibition was 0%.
With `COc1ccc(Cl)cc1S(=O)(=O)n1cnc2ccccc21` the figure was 1%; with `O=C(Nc1cnn(C23CC4CC(CC(C4)C2)C3)c1)c1cnn2c(C(F)(F)F)cc(-c3ccco3)nc12`, 0%.
Regarding `CC(=O)NC(C)c1nc2ccccc2n1C(C)C` (stereo not given), the inhibition was 6%.
With `CN(C)C(CNC(=O)Nc1cccc(Cl)c1)c1cccnc1` (stereo not given) the figure was 0%; with `Cc1ccnc(NC(=O)CCC(=O)N(CC(=O)NC2CCCCC2)c2cccc(C)c2C)c1`, 0%; with `O=c1c[n+]([O-])c2ccccc2n1OCc1c(F)cccc1F`, 4%.
With `Cc1csc2ncc(C(=O)N3CCc4ccccc43)c(=O)n12` the figure was 6%.
